In all, about 60,000 compounds went through this assay and about 65 (0.1%) were called active. Many of the other results were omitted from the sample, so actives are more common in it than they were. Values without a mark were called inactive. Calls come from the whole dose curve; as a rule, active = well fitted inhibition curve with a large enough effect; inconclusive = small, poorly fitted or top-dose-only effect; inactive = no such curve, though single readings can be large or run the other way.
Each molecule was assayed against Ubiquitin carboxyl-terminal hydrolase 2 (Homo sapiens) (UniProt O75604) (assay: qHTS Assay for Inhibitors of Ubiquitin-specific Protease USP2a). Conditions: USP2a enzymatic assay; Potency: qHTS inhibition; series mostly up to 38.3 µM; activity change, negative = inhibition: at the top concentration.
From the text: NIH Molecular Libraries Screening Centers Network [MLSCN]
NIH Chemical Genomics Center [NCGC]
PI Name: Nicholson, Ben. Progenra Inc, Malvern, PA
Homeostasis of cellular proteins is maintained through a combination of synthesis and degradation. The pathway that accounts for the majority of protein degradation is the ubiquitin-proteasomal pathway. Ubiquitin (Ub) is highly conserved in all cells and the generation of a multi-Ub chain typically targets proteins for degradation by the proteasome. However, ubiquitination is highly reversible and dynamic. Deubiquitination, the reverse process, is catalyzed through the action of enzymes referred to as isopeptidases or deubiquitinating enzymes (DUBs). This group of enzymes is collectively responsible for maintaining adequate pools of free ubiquitin and regulating the ubiquitination status of cellular proteins. The class of DUBs referred to as the ubiquitin-specific proteases (USP) family functions endoproteolytically to cleave Ub chains from a wide range of protein substrates. USP2a deubiquitinates fatty acid synthase (FASN) which has recently been identified as an emerging oncology target. To identify inhibitors of USP2a a cell-free assay was employed.
The reporter enzyme chosen is phospholipase A2 (PLA2), which has an absolute requirement for a free amino terminus. Thus, fusion of a UBL to the N-terminus of PLA2 inactivates PLA2. When the UBL-PLA2 reporter enzyme is cleaved by USP2, the activated reporter can subsequently act on its substrate, which is the commercially available NBD C6-HPC (Invitrogen). Thus, this coupled assay gives a fluorescent read-out, which is generated through the cleavage of the PLA2 reporter enzyme. The assay, developed by Progenra, Inc. uses Ub-PLA2 and USP2a at near equal and low (nM) amounts and has been licensed for sale by LifeSensors, Inc. as the Ub-IsoPro1 kit.
NCGC Assay Protocol Summary:
The assay buffer, prepared fresh at the day of the assay, contains 20mM Tris-HCl pH 8.0, 2mM CaCl2, 2mM beta-Mercaptoethanol, 0.1% DMSO. 3ul of 40nM (20nM final) USP2 core, which is stored on ice, is dispensed into a medium-binding black solid Kalypsys 1,536 well plate using the Kalypsys dispenser. The assay plate is then pinned with 23nL compound with the Kalypsys pintool in columns 5-48. The controls are pinned as follows: column 1&2 two-fold dilutions of 2M NEM in duplicate; column 3 DMSO; column 4 2M NEM (final concentration 38.2mM). The assay plate is incubated at RT for 30min. Subsequently, 3uL of 40nM (20nM final) Ub-PLA2 and 40uM (20uM final) NBD C6-HPC (stored on ice and protected from light) were dispensed into the plate using the Kalypsys dispenser. Plates were read immediately (0 Hour) on an Envision (Perkin Elmer) plate reader using the following wavelengths Ex 460nm /Em 535nm. Then, the assay plates were incubated for 2.5 hours and read again on the Envision using the same settings
Data were normalized to the to AC100 inhibition (NEM). Concentration-response curves were fitted to the normalized data and the concentration-response curves were then classified based on curve quality (r2), response magnitude and degree of measured activity. The time zero reading was used to flag fluorescence artifacts.
Keywords: ubiquitination, deubiquitination, proteases, profluorescent, MLSMR, MLSCN, NIH Roadmap, qHTS, NCGC
Note: nearly all actives have a fitted effect of over 60% in size.
Potency is the fitted concentration of half-maximal effect.

Chain of Ubiquitin carboxyl-terminal hydrolase 2 (Homo sapiens) (O75604 whole entry, looked up): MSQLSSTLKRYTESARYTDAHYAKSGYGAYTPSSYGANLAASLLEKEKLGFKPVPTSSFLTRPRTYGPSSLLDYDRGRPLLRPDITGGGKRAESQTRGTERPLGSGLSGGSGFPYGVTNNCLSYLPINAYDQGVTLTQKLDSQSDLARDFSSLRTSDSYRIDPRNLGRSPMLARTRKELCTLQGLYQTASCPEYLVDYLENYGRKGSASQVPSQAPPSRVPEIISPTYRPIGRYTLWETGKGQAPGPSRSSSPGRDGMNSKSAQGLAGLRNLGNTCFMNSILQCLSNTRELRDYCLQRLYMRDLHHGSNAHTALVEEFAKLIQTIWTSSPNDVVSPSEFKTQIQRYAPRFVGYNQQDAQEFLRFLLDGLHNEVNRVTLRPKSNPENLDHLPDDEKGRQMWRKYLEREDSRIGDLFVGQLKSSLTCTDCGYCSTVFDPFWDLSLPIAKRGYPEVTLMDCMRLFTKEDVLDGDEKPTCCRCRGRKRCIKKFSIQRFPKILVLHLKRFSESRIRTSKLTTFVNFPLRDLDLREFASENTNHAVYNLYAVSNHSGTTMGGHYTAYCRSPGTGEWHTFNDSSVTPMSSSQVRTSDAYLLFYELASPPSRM

Row | SMILES | Potency | activity change, negative = inhibition
1 | C=CCSSCC=C | – | -4.04%
2 | COc1ccc(C2Oc3c(I)c(OC)cc(OC)c3CC2O)cc1OC (stereo not given) | – | 2.52%
3 | COc1cc2c(cc1OC)[C@@H]1C(=O)c3ccc(O)c(CC=C(C)C)c3OC1CO2 (stereo not given in full) | – | -10.3%
4 | COC1CC(OC2CC[C@@]3(C=O)C4CC[C@]5(C)C(C6=CC(=O)OC6)CC[C@@]5(O)C4CC[C@]3(O)C2)OC(C)C1O (stereo not given in full) | – | 0.885%
5 | Clc1ccc(C(c2ccc(Cl)cc2)n2cc[n+](C[C@@H](OCc3ccc(Cl)cc3Cl)c3ccc(Cl)cc3Cl)c2)cc1 | 25.1 µM (active) | –

Reference: PubChem BioAssay AID927 (National Center for Advancing Translational Sciences (NCATS), 2007)
